# Sampled rows, rich in hits. Any-hit rate of the full collection: about 7.5%.
# ELG1 genotoxic – qHTS screen for small molecules that induce genotoxicity in human embryonic kidney (HEK293T) cells expressing luciferase-tagged ELG1; HEK293T ELG1-luciferase reporter, luminescence, 16 h; Potency, µM (series often up to 46 µM), for the others: top-dose activity change, positive = activation, usual class: activators; 330,000 compounds, 1.3% hits; further: % of control where 0% means no effect; nearly all actives have a fitted effect of over 60% in size
#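 Genotoxicity was scored as increased ELG1-luciferase reporter signal, measured by ONE-Glo luminescence (30 min, room temperature). Compound or vehicle exposure of the HEK293T reporter cells lasted 16 hr at 37°C.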
# NPC1 promoter act – qHTS Assay for NPC1 Promoter Activators; Potency, µM (top dose mostly 9.22 µM), inactives show at the highest dose activation, most hits filed as activators; Huh7 NPC1 promoter luciferase reporter, 24 h; 320,000 compounds, 2.4% hits; further: % of control where 0% means no effect; nearly all actives have a fitted effect of over 60% in size
#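 Huh7 reporter cells (NPC1 promoter driving luciferase) are dosed with compound for 24 h at 37 °C, 5% CO2; luciferase detection reagent is then added and luminescence measured after 10 min at ambient temperature.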
# SMN2 splice enh – qHTS Assay for Enhancers of SMN2 Splice Variant Expression | Potency, µM (doses to about 46.1 µM), for inactives: at the highest dose activity change, positive = activation, actives largely listed as activators | HEK293 SMN2-luciferase splicing reporter, luminescence, 30-36 h | 210,000 compounds, 2.8% hits | AID 1458, 2008; further: % of control where 0% means no effect; nearly all actives have a fitted effect of over 55% in size
#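 HEK293 cells carry an SMN2 minigene-luciferase reporter in which exon 7 inclusion puts luciferase in frame. Cells were seeded at 2000 cells/well, attached for 10-12 hours, then exposed to compounds for 30-36 hours at 37C before ONE-Glo luminescence.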
# FLuc modulator – qHTS profiling assay for firefly luciferase inhibitor/activator using purifed enzyme and Km concentrations of substrates (counterscreen for miR-21 project) | Luciferin 4-monooxygenase (Photinus pyralis), P08659 | Potency, µM (top dose mostly 57.5 µM), for the others: at the top dose activity change, negative = inhibition, actives largely listed as inhibitors | AID 588342, 2011 | purified FLuc, Km substrates, luminescence inhibition | 360,000 compounds, 6.9% hits;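 further: plate controls were vehicle for no effect and reference inhibitor for full effect; nearly all actives have a fitted effect of over 55% in size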
# Target sequence (P08659 whole entry, looked up): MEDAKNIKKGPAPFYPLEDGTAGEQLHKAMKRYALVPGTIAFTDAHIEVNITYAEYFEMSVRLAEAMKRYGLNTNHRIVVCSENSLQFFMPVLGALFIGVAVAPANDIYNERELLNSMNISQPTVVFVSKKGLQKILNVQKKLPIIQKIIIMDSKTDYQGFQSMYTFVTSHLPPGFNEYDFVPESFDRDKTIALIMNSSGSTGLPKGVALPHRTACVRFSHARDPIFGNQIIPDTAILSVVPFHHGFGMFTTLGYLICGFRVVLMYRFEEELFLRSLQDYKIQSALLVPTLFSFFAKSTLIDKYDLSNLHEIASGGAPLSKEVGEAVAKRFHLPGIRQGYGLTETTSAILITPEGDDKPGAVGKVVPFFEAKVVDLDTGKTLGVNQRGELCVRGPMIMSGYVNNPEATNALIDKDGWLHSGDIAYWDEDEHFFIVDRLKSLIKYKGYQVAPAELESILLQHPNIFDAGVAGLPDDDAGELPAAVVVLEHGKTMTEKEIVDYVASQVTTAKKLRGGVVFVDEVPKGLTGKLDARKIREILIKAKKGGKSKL
#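 Purified P. pyralis luciferase, 10 nM final, with Km-level 10 uM D-luciferin and 10 uM ATP in 50 mM Tris acetate pH 7.5, 10 mM Mg acetate, 0.01% Tween-20, 0.05% BSA; 6-point qHTS titration about 60 µM downward; luminescence read.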
# Rab9 promoter act – qHTS Assay for Rab9 Promoter Activators; Huh7 Rab9 promoter-luciferase reporter, luminescence, 24 h; Potency, µM (titrated, usually from 9.22 µM), inactives show at the top dose activation, negative = inhibition, usual class: activators; 320,000 compounds, 2.8% hits; AID 485297, 2010; further: % of control where 0% means no effect; nearly all actives have a fitted effect of over 60% in size
#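 Huh7 reporter line, Rab9 promoter upstream of luciferase. Compound exposure 24 h at 37 °C in reduced-serum medium with 10% FBS. Read-out: luminescence.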
# An asterisk follows results filed as active; u = inconclusive; x = no result shown; [ ] = another dose, or the depositor's remark. The call rests on the fitted dose curve; in most records, active means well fitted curve in the direction sought with a large enough effect; inconclusive means small, poorly fitted or top-dose-only effect, or another doubt; inactive means no such curve, though single readings can be large; an effect the other way counts as inactive or inconclusive. Potency means the concentration at half of the fitted maximal effect.
SMILES,ELG1 genotoxic,NPC1 promoter act,SMN2 splice enh,FLuc modulator,Rab9 promoter act
COc1ccc(S(=O)(=O)N2CCOCC2)cc1NC(=O)COC(=O)CCOc1ccc(C)cc1,-4.7%,-0.2%,x,u,-3.6%
O=C(NCc1ccccc1Cl)c1ccc2ccccc2n1,u,u,x,15.1µM*,u
O=C(NNC(=O)C1C2CCC(C2)C1C(=O)O)c1ccc(Br)o1 (centres undefined),-0.1%,-1.9%,3.9%,-6.3%,-4.1%
CC(C)(C)c1cc(C(C)(C)C)c2oc(=O)c(-c3nc4ccccc4[nH]3)cc2c1,x,x,x,6.1%,x
Cc1nc2ccccc2n1S(=O)(=O)c1ccc(Br)cc1,-1.9%,0.1%,-20.2%,1.2%,-4.5%
CC(C)C(NS(=O)(=O)c1cccs1)C(=O)N(C)Cc1ccccc1 (centres undefined),-6.1%,2.9%,x,7.2%,-5.7%
COc1ccc2cc3cc(C(=O)N4CCN(C5CCCCC5)CC4)oc3nc2c1,1.7%,0.1%,x,-11.3%,-6.3%
COc1cccc(CC2(CO)CCCN(Cc3cc(F)ccc3-n3cccn3)C2)c1 (centres undefined),-5.7%,0.9%,x,3.0%,-11.8%
Brc1cc2c(cc1/C=N/Nc1nc3ccccc3s1)OCO2,18.4µM*,u,u,-19.1%,u
Cn1c(=O)c2c(nc(NCCCN3CCOCC3)n2Cc2ccc(Cl)cc2)n(C)c1=O,-1.3%,24.6%,13.0%,9.2%,24.6%
O=C(CC(=O)Nc1ccccc1F)Nc1ccccc1F,2.5%,0.3%,x,-8.7%,-4.4%
CCOC(=O)COc1ncn(-c2ccccc2)n1,-1.3%,0.0%,-9.1%,-14.6%,0.7%
S=C(Nc1ccc(Cl)cc1)c1nc2ccccc2s1,11.3%,3.98µM*,u,6.75µM*,3.55µM*
Cn1c(CCNC(=O)c2ccco2)nc2cc(NC(=O)c3ccco3)ccc21,u,u,11.2µM*,23.9µM*,u
CN(Cc1ccccc1)c1nc2c(c(=O)[nH]c(=O)n2C)n1CCCSc1ncccn1,0.1%,0.4%,-10.7%,0.4%,11.3%
O=C(N/N=C/c1cccc(F)c1)c1csc2c1CCCC2,u,1µM*,14.1µM*,4.78µM*,1.26µM*
CCC(=O)Nc1sc2c(c1C#N)CCC2,4.6%,0.8%,-5.0%,-9.4%,-4.9%
O=C(c1cc(-c2ccc(F)cc2)on1)N1CCOCC1,u,1.12µM*,x,6.01µM*,1.58µM*
CCc1nn2c(=O)c(S(=O)(=O)Nc3ccc(C)cc3C)c(C)nc2s1,x,x,-17.8%,-0.9%,x
CC(=O)Nc1ccc(SCCCC(=O)c2ccccc2)cc1,u,u,x,23.9µM*,u
O=C(NCc1ccco1)/C(=C/c1ccc(C(F)(F)F)cc1)c1nc2ccccc2[nH]1,u,10.0%,24.5%,12µM*,14.7%
Cc1ccsc1C(=O)OCC(=O)NC1CCCC1,u,u,x,21.3µM*,u
CCCCOc1ccc(C(=O)N/N=C/c2cn[nH]c2-c2ccc(OC)c(OC)c2)cc1,-3.1%,-2.2%,-1.2%,12µM*,-3.0%
COc1ccc(C(=O)Nc2ccc(-c3n[nH]c(=S)o3)cc2)cc1,u,29.3%,x,3.01µM*,u
CC(=O)c1cc2c(C)c(C(=O)c3ccccc3)oc2cc1O,u,3.98µM*,-6.5%[1.84 µM],0.536µM*,1.58µM*
CN(c1cccc(NC(=O)COc2ccc(Cl)cc2Cl)c1)S(C)(=O)=O,8.0%,29.4%,29.9%,1.2µM*,u
Cc1ccc(NC(=O)c2cc(-c3ccc4c(c3)OCO4)on2)cc1C,u,-1.2%,x,-0.4%,1.1%
COc1ccc(-n2cc(CNC3CCN(C)CC3)c(-c3cccc(F)c3)n2)cc1,8.2%,-4.2%,x,-11.9%,-8.1%
Cc1ccc(CN2CCSc3ccc(C(=O)Nc4ccc(F)cc4F)cc32)cc1,x,x,u,-3.9%,x
NC(=O)c1ccsc1NC(=O)c1ccc(N2CCCC2=O)cc1,1.64µM*,2.24µM*,17.8µM*,3.01µM*,0.631µM*

# Source: PubChem
